High-throughput results (PubChem)
Sampled rows, rich in hits. Any-hit rate of the full collection: about 6.3%.
TIM10 inh = TIM10 yeast growth inhibition. S. cerevisiae TIM10 strain growth, BacTiter-Glo luminescence, 24 h. inhibition, % at 10 µM. 330,000 tested, 1.4% active. AID 463195;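 active = inhibition of 40% or more at the single tested concentration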;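 also: wild-type TIM10 isogenic control strain grown at permissive 25 °C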
Mdm2-MdmX inh = inhibitors of human Mdm2/MdmX interaction. O15151+Q00987. SaOS-2 split-luciferase Mdm2/MdmX complementation, luminescence. inhibition, % at 8 µM. 330,000 tested, 3% active. AID 485346;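 active = inhibition of at least 50% at 8 µM in the primary screen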
MPTP inh = inhibitors of mitochondrial permeability transition pore | isolated mouse mitochondria, Ca2+ swelling absorbance, 30 min | inhibition, % at 10 µM | 360,000 tested, 1.4% active;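 active = inhibition of 50% or more, scaled per plate between neutral and stimulator controls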;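 also: 0% = DMSO wells given calcium and 100% = 1 mM EGTA wells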
tim10-1 inh = inhibits growth of tim10-1 mutant yeast; AID 463190; 330,000 tested, 2.2% active; inhibition, % at 20 µM; S. cerevisiae tim10-1 ts strain growth, BacTiter-Glo, 24 h;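 active = inhibition of at least 40%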;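 also: mutant grown at 25 °C; 0% = DMSO wells with yeast and 100% = wells holding no yeast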
tim23-1 inh = inhibits growth of tim23-1 mutant yeast | S. cerevisiae tim23-1 growth, BacTiter-Glo luminescence, 24 h | inhibition, % at 20 µM | 330,000 tested, 1.3% active | AID 463212;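 active = growth inhibition of the mutant yeast at or above 50%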;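 also: temperature-sensitive mutant grown at 25 °C; plate controls were DMSO-treated mutant yeast for no effect and medium wells lacking yeast for full effect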
Mdm2 MdmX conf = human Mdm2/MdmX binding inhibition, confirmed; shares compounds with Mdm2-MdmX inh; AID 489028; 10,000 tested, 55% active; inhibition, % at 8 µM; luminescent assay; in the data active = inhibition above about 40%
Full FLuc ctr = counter-screen for Mdm2/MdmX inhibitors: full-length luciferase | SaOS-2 full-length luciferase counterscreen, luminescence | shares compounds with Mdm2-MdmX inh | AID 504607 | 6,200 tested, 77% active | inhibition, % at 8 µM;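 active = mean inhibition at 8 µM reaching about 37%, which flags the compound as non-specific, limit read from the data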;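 also: p53-null SaOS-2 cells with luciferase driven by a doxycycline-inducible promoter; compound on cells about two nights before reading with doxycycline added after day one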
Numbers without * were called inactive.

How did COc1cc(NC(=S)N2CCN(C(c3ccccc3)c3ccccc3)CC2)cc(OC)c1 do in these assays?
TIM10 inh: 8.7; Mdm2-MdmX inh: 67.5*; MPTP inh: 0.4; tim10-1 inh: 28.6; tim23-1 inh: 6.8; Mdm2 MdmX conf: 29.1

What do the screens show for `C[C@@H]1[C@H]2[C@@H]3CC[C@@H](C3)[C@H]2CN[C@H]1c1cn(Cc2ccccc2)c2ccccc12`?
TIM10 inh: 18.3; Mdm2-MdmX inh: 54.1*; MPTP inh: 1.1; tim10-1 inh: 17.3; tim23-1 inh: 38.1; Mdm2 MdmX conf: 30.8

What do the screens show for `CC(NC(=O)c1ccc(CS(C)(=O)=O)cc1)c1ccc(-c2ccccc2)cc1` (centres undefined)?
TIM10 inh: 6.5; Mdm2-MdmX inh: 52.2*; MPTP inh: -3.5; tim10-1 inh: 9.7; tim23-1 inh: -3.2; Mdm2 MdmX conf: -1.6

What do the screens show for `CCOC(=O)CNC(=O)c1sc(NC(=O)/C=C/c2ccccc2)nc1C`?
TIM10 inh: -24.6; Mdm2-MdmX inh: 68.8*; MPTP inh: 0.4; tim10-1 inh: -5.9; tim23-1 inh: -13.9; Mdm2 MdmX conf: 12.2

How did COc1ccccc1C1CCN(C(=O)c2ccco2)CC1 do in these assays?
TIM10 inh: 5.9; Mdm2-MdmX inh: -17.8; MPTP inh: 1.4; tim10-1 inh: 5.0; tim23-1 inh: 4.5

How did CS(=O)(=O)N(CC(=O)N/N=C/c1ccccc1C(=O)O)c1cccc(Cl)c1Cl do in these assays?
TIM10 inh: 23.1; Mdm2-MdmX inh: 6.1; MPTP inh: -1.6; tim10-1 inh: -0.6; tim23-1 inh: -13.8

How did CN(Cc1ccccc1)C(=O)Cn1nnc(-c2ccccc2)c1COc1ccc2ccccc2c1 do in these assays?
MPTP inh: 0.9

How did C[C@H]1CN([C@@H](C)CO)S(=O)(=O)c2ccc(C#Cc3cccnc3)cc2O[C@@H]1CN(C)C(=O)Nc1ccc2c(c1)OCO2 do in these assays?
MPTP inh: -1.3

How did Cc1ccc(S(=O)(=O)NC2=C(N3CCN(Cc4ccccc4)CC3)C(=O)c3ccccc3C2=O)cc1 do in these assays?
TIM10 inh: 12.3; Mdm2-MdmX inh: 10.0; MPTP inh: 4.1; tim10-1 inh: 28.7; tim23-1 inh: 20.9

How did CC(=O)OCC(=O)Nc1ccc([N+](=O)[O-])cc1Cl do in these assays?
TIM10 inh: 5.7; Mdm2-MdmX inh: -20.3; MPTP inh: 0.9; tim10-1 inh: 1.0; tim23-1 inh: 5.0

Results for CN=c1scc(-c2cccs2)n1/N=C/c1ccccc1O ?
TIM10 inh: 7.7; Mdm2-MdmX inh: 95.3*; MPTP inh: 0.4; tim10-1 inh: 12.5; tim23-1 inh: 3.9; Mdm2 MdmX conf: 95.7*; Full FLuc ctr: 12.6

How did COc1cc(OC)c(OC)cc1/C=N/Nc1ncnc2c1[nH]c1ccccc12 do in these assays?
TIM10 inh: 1.8; Mdm2-MdmX inh: 83.8*; MPTP inh: 1.8; tim10-1 inh: 12.0; tim23-1 inh: -2.7; Mdm2 MdmX conf: 55.4*; Full FLuc ctr: 12.2

What do the screens show for `CCOC(=O)C(=CNc1nc(-c2ccccc2)c(C(=O)Nc2ccc(-c3ccccc3)cc2)s1)C(=O)OCC`?
TIM10 inh: -2.6; Mdm2-MdmX inh: 70.7*; MPTP inh: 1.6; tim10-1 inh: 9.7; tim23-1 inh: 4.1; Mdm2 MdmX conf: 14.8

How did Cn1c(=O)n(C)c2cc(NS(=O)(=O)c3ccccc3)ccc21 do in these assays?
TIM10 inh: -0.4; Mdm2-MdmX inh: 50.7*; MPTP inh: -0.6; tim10-1 inh: 0.2; tim23-1 inh: 8.3; Mdm2 MdmX conf: 19.1

Results for CN(C)S(=O)(=O)c1cccc(NC(=O)COc2ccccc2C(=O)Nc2ccccc2)c1 ?
MPTP inh: 7.1

Results for Cc1ccccc1C(=O)Nc1ccc2c(c1)CCCN2C(=O)c1cccs1 ?
TIM10 inh: 21.6; Mdm2-MdmX inh: 84.2*; MPTP inh: 1.3; tim10-1 inh: 34.8; tim23-1 inh: 29.8; Mdm2 MdmX conf: 68.3*; Full FLuc ctr: 40.4*

What do the screens show for `CC(C)(C)OC(=O)CNC(=O)c1[nH]cnc1C(=O)Nc1ccc(CNC(=O)OC(C)(C)C)cc1`?
TIM10 inh: 6.9; Mdm2-MdmX inh: 62.6*; MPTP inh: 0.6; tim10-1 inh: 14.5; tim23-1 inh: 9.5; Mdm2 MdmX conf: 54.1*; Full FLuc ctr: 74.2*

How did c1cc(C2OCCO2)cs1 do in these assays?
MPTP inh: -0.8

How did CC(C)CCN1C(=O)c2ccccc2C1c1nnnn1-c1ccc2c(c1)OCCO2 (centres undefined) do in these assays?
MPTP inh: 0.5

Results for O=C(NCCO)/C(=C\c1cccc([N+](=O)[O-])c1)NC(=O)c1cccs1 ?
MPTP inh: -0.9

What do the screens show for `Nc1ncnc2c1ccn2[C@H]1CN(Cc2ccc3c(c2)OCO3)C[C@@H](COC(=O)c2ccccc2)O1`?
MPTP inh: 0.7

Results for CN(C)C=NC(=O)c1[nH]c2ccc(Cl)cc2c1-c1ccccc1 ?
TIM10 inh: -54.1; Mdm2-MdmX inh: 79.8*; MPTP inh: 1.6; tim10-1 inh: 29.3; tim23-1 inh: 45.1; Mdm2 MdmX conf: 34.7

How did CCOC(=O)c1ccc2ncc(C(=O)OCC)c(NCCN3CCOCC3)c2c1 do in these assays?
TIM10 inh: 0.7; Mdm2-MdmX inh: 16.7; MPTP inh: -1.4; tim10-1 inh: -2.0; tim23-1 inh: 22.9

Results for CC(=O)Nc1ccc(Oc2sc(C(=O)c3ccccc3)c(N)c2C#N)cc1 ?
TIM10 inh: 8.0; Mdm2-MdmX inh: 61.5*; MPTP inh: -1.4; tim10-1 inh: 19.7; tim23-1 inh: 19.7; Mdm2 MdmX conf: 29.1; Full FLuc ctr: 78.1*

How did Cc1cc(=O)n2nc(-c3ccccc3)sc2n1 do in these assays?
TIM10 inh: -12.8; Mdm2-MdmX inh: 7.5; MPTP inh: 1.3; tim10-1 inh: 7.9; tim23-1 inh: 3.5

What do the screens show for `CCCNC(=O)C1(C)CCCN(CC(=O)c2ccc3c(c2)OCCO3)C1` (centres undefined)?
MPTP inh: -0.2

What do the screens show for `COc1ccc(CSCC(=O)N/N=C/c2ccccc2O)cc1`?
TIM10 inh: 11.7; Mdm2-MdmX inh: 57.4*; MPTP inh: -0.7; tim10-1 inh: 26.1; tim23-1 inh: 32.2; Mdm2 MdmX conf: 35.6; Full FLuc ctr: 64.8*

How did CSc1ccc(Cn2c(C)c(C(=O)NCc3ccco3)sc2=O)cc1 do in these assays?
MPTP inh: 0.2

How did Cc1ccc(S(=O)(=O)N2C[C@H]3C(=O)C[C@@H](c4ccccc4F)N(S(=O)(=O)c4ccc(C)cc4)[C@H]3C[C@H]2c2cccc3ccccc23)cc1 do in these assays?
MPTP inh: 0.3

What do the screens show for `CCc1ccn2cc(-c3ccc4c(c3)OCO4)nc2c1`?
TIM10 inh: 3.7; Mdm2-MdmX inh: 61.8*; MPTP inh: -1.9; tim10-1 inh: -15.8; tim23-1 inh: 29.7; Mdm2 MdmX conf: 53.0*; Full FLuc ctr: 92.0*

Results for Cc1ccc(-c2nc(-c3ccccc3)no2)c(Cl)c1 ?
TIM10 inh: 0.9; Mdm2-MdmX inh: 51.8*; MPTP inh: 1.9; tim10-1 inh: 20.2; tim23-1 inh: 10.4; Mdm2 MdmX conf: 62.2*; Full FLuc ctr: 162.5*
